According to PubChem BioAssay (Tox21):
Inconclusive results are not listed. Activity calls are given as the source filed them. Unless noted, calls come from the whole dose curve; as a rule, active = well fitted curve in the direction sought with a large enough effect in the repeat runs; inconclusive = weak or mixed curves; inactive = no such curve, though single readings can be large; an effect the other way counts as inactive or inconclusive.

Experiments:
[1] = qHTS assay for small molecules that induce genotoxicity in human embryonic kidney cells expressing luciferase-tagged ATAD5 (AID 651632); settings: HEK293T ATAD5-luciferase induction, 16 h; series mostly up to 83.3 µM; note: nearly all actives have a fitted effect of over 15% in size; note: potency is the fitted concentration of half-maximal effect
How it was run: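 ATAD5-luc HEK293T, 2,000 cells/well; cpd or DMSO pin-transferred; 16 hr, 37C/5% CO2; Amplite 30 min RT; luminescence.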

[2] = qHTS assay for small molecule agonists of the p53 signaling pathway - cell viability (AID 651633; calls by dose curve; note: nearly all actives have a fitted effect of over 30% in size; note: potency is the fitted concentration of half-maximal effect); settings: p53RE-bla HCT-116 viability, ATP luminescence, 16 h; series mostly up to 83.3 µM
How it was run: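 p53RE-bla cells, seeded at 4,000 per well and rested 5 h at 37 C/5% CO2, received compounds in DMSO for 16 h at 37 C. CellTiter-Glo was then added, and luminescence was read after 30 min at room temperature to gauge cytotoxicity.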

[3] = qHTS assay for small molecules that induce genotoxicity in human embryonic kidney cells expressing luciferase-tagged ATAD5 - cell viability (AID 651634; calls by dose curve; note: nearly all actives have a fitted effect of over 25% in size; note: potency is the fitted concentration of half-maximal effect); settings: HEK293T ATAD5-luc cells viability, CellTiter-Fluor, 15.5 h; series mostly up to 83.3 µM
How it was run: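 Fluorescence from CellTiter-Fluor, reporting protease activity within live cells, served as the viability read-out. HEK293T cells carrying luciferase-tagged ATAD5 had been treated with compound for 15.5 hr at 37C.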

[4] = qHTS assay for small molecule disruptors of the mitochondrial membrane potential - cell viability (AID 720634; calls by dose curve; note: nearly all actives have a fitted effect of over 20% in size; note: potency is the fitted concentration of half-maximal effect); settings: HepG2 viability, ATP luminescence (CellTiter-Glo), 1 h; series mostly up to 83.2 µM
How it was run: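 Cells: HepG2, 2,000/well, attached overnight. Compound 1 hr, 37 C/5% CO2. +m-MPI dye, +CellTiter-Glo 30 min RT. Readout: luminescence (ATP).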

[5] = qHTS assay to test for compound auto fluorescence at 590 nm (red) in HepG2 cells (AID 720674); settings: HepG2 autofluorescence, red 540/590 nm, 1 h; series mostly up to 91.3 µM; note: % is set by controls: 0 for no effect and ±100 for the full control effect
How it was run: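 Rose Bengal sodium served as the red fluorophore standard. HepG2 monolayers (overnight attachment, MEM with 10% FBS) were exposed to test compounds for 1 hr at 37 C and read at Ex 540/Em 590 nm.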

[6] = qHTS assay to test for compound auto fluorescence at 535 nm (green) in HepG2 cells (AID 720675); settings: green autofluorescence 485/535 nm, 1 h; series mostly up to 91.3 µM; note: % is set by controls: 0 for no effect and ±100 for the full control effect
[7] = qHTS assay to test for compound auto fluorescence at 460 nm (blue) in HEK293 cells (AID 720678); settings: blue autofluorescence 405/460 nm; series mostly up to 91.3 µM; note: % is set by controls: 0 for no effect and ±100 for the full control effect
How it was run: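 HEK293 cells (2,000/well, medium with 10% dialyzed FBS) attached 4-5 hr, then exposed to compound overnight at 37C, 5% CO2. Blue fluorescence read at 405/460 nm, with triamterene as reference fluorophore.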

[8] = qHTS assay to test for compound auto fluorescence at 590 nm (red) in HEK293 cells (AID 720679); settings: red autofluorescence 540/590 nm; series mostly up to 91.3 µM; note: % is set by controls: 0 for no effect and ±100 for the full control effect
How it was run: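 HEK293 cells (2,000/well, 10% dialyzed FBS) attached 4-5 hr, then dosed with compound or DMSO and incubated overnight at 37C, 5% CO2. Red fluorescence read at 540/590 nm, Rose Bengal sodium as reference fluorophore.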

[9] = qHTS assay for small molecule disruptors of the mitochondrial membrane potential (AID 720635); settings: HepG2 mitochondrial membrane potential, Mito-MPS dye ratio; series mostly up to 83.2 µM; note: potency is the fitted concentration of half-maximal effect
How it was run: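 HepG2 cells (2,000/well) attached overnight at 37C, then took compound for 1 hr at 37C, 5% CO2. Mito-MPS dye was added for 30 min; fluorescence was read at 490/535 nm (monomers) and 540/590 nm (aggregates).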

CCN(CC)CCSC(=O)C(c1ccccc1)c1ccccc1
inactive: Potency [1] | Potency [2] | Potency [3] | Potency [4] | Potency [5] | Potency [6] | Potency [7] | Potency [8]

Cc1ccc2ccc3cccc4ccc1c2c34
inactive: Potency [1] | Potency [2] | Potency [3] | Potency [5] | Potency [6] | Potency [7] | Potency [8]
active: Potency [9] 38.5 µM

CCCCCCC(C)Nc1ccc(Nc2ccccc2)cc1 (stereo not given)
active: Potency [2] 54.5 µM | Potency [9] 30.6 µM
inactive: Potency [1] | Potency [3] | Potency [5] | Potency [6] | Potency [7] | Potency [8]

C[C@@H]1CC[C@H]2C(C)(C)[C@H]3C[C@@]12CC[C@@]3(C)O
inactive: Potency [1] | Potency [2] | Potency [3] | Potency [7] | Potency [8]
active: Potency [9] 61 µM

CN(Cc1cc(Br)cc(Br)c1N)C1CCCCC1
inactive: Potency [1] | Potency [3] | Potency [5] | Potency [6] | Potency [7] | Potency [8]
active: Potency [2] 29.8 µM | Potency [9] 26.6 µM

O=C1c2c(O)ccc([N+](=O)[O-])c2C(=O)c2c([N+](=O)[O-])ccc(O)c21
active: Potency [2] 8.56 µM | Potency [3] 9.6 µM | Potency [4] 30.4 µM | Potency [9] 0.054 µM
inactive: Potency [1] | Potency [5] | Potency [7]

CC(C)(c1cc(Br)c(OCCO)c(Br)c1)c1cc(Br)c(OCCO)c(Br)c1
active: Potency [2] 47.5 µM | Potency [3] 37.7 µM | Potency [9] 5.97 µM
inactive: Potency [1] | Potency [5] | Potency [6] | Potency [7] | Potency [8]

CCCCCCCC/C=C/CCCOC(C)=O
inactive: Potency [1] | Potency [2] | Potency [3] | Potency [4] | Potency [5] | Potency [6] | Potency [7] | Potency [8]

CCN(CC)CCCN(c1ccccc1)C1Cc2ccccc2C1
active: Potency [2] 13.3 µM | Potency [3] 23.7 µM
inactive: Potency [1] | Potency [5] | Potency [6]

CN1CCN(C2Cc3ccccc3Sc3ccc(Cl)cc32)CC1 (stereo not given)
active: Potency [2] 29.8 µM
inactive: Potency [1] | Potency [3] | Potency [4] | Potency [6] | Potency [7] | Potency [8]

CCN=C1C=CC(=C(c2ccc(N(CC)CC)cc2)c2ccc(N(CC)CC)cc2)c2ccccc21
inactive: Potency [1] | Potency [5] | Potency [6] | Potency [7] | Potency [8]
active: Potency [2] 30.5 µM | Potency [3] 34.2 µM

CN(C)c1ccc(N=NS(=O)(=O)O)cc1
inactive: Potency [1] | Potency [2] | Potency [5] | Potency [7] | Potency [8]
active: Potency [9] 2.17 µM

CCN(CC)CCOc1ccc(C(O)(Cc2ccc(Cl)cc2)c2ccc(C)cc2)cc1 (stereo not given)
active: Potency [2] 29.8 µM
inactive: Potency [1] | Potency [4] | Potency [5] | Potency [6] | Potency [7] | Potency [8]

CC(NCCC(c1ccccc1)c1ccccc1)c1ccccc1 (stereo not given)
active: Potency [2] 29.8 µM
inactive: Potency [1] | Potency [4] | Potency [6] | Potency [8]

CC(C(O)c1ccccc1)N(C)CCOC(c1ccccc1)c1ccccc1 (stereo not given)
inactive: Potency [1] | Potency [3] | Potency [4] | Potency [5] | Potency [6] | Potency [7] | Potency [8]

C[C@@]12C(=O)OC(=O)[C@]1(C)C1CCC2O1
inactive: Potency [4] | fluorescence, relative to Rose Bengal [5] 0.463% [at 18.6 µM] | fluorescence, % of triamterene [7] -0.421% [at 18.6 µM] | fluorescence, % of fluorescent control [8] -0.0987% [at 18.6 µM]
active: Potency [1] 0.902 µM | Potency [3] 3.59 µM | Potency [9] 0.101 µM

CCN1CCN(c2cc(-c3ccc(F)cc3)c3c(n2)CCCCCC3)CC1
inactive: Potency [1] | Potency [3] | Potency [4] | Potency [5] | Potency [6] | Potency [7]

CC(C)c1ccc(O)c(C(C)C)c1
active: Potency [9] 15.4 µM
inactive: Potency [1] | Potency [2] | Potency [6] | Potency [7] | Potency [8]

COc1cccc(CCc2ccccc2OCC(CN(C)C)OC(=O)CCC(=O)O)c1 (stereo not given)
inactive: Potency [1] | Potency [3] | Potency [4] | Potency [5] | Potency [6] | Potency [7]

Cc1occc1SSc1ccoc1C
inactive: Potency [1] | Potency [2] | Potency [4] | Potency [5] | Potency [6] | Potency [7] | Potency [8]

C=CC(=O)OCC(O)COc1ccccc1 (stereo not given)
inactive: Potency [1] | Potency [4] | Potency [5] | Potency [6] | Potency [7] | Potency [8]
active: Potency [2] 54.5 µM

CCCCCCCCCCCCCC[n+]1ccccc1
inactive: Potency [1] | Potency [3] | Potency [4] | Potency [5] | Potency [6] | Potency [7]
